Experimental data reported in the supplement of paper PMC3334620.
In all, about 33,000 sequences were measured (“E-score (-0.5 to 0.5)”: median about -0.056, highest 2% from about 0.38 on). The entries come from a sample that favours the highest values as a whole.

Target: Stb4 (UniProt P50104)
Assay: PBM E-score (8-mer binding enrichment) (E-score (-0.5 to 0.5)); higher = stronger / more preferred TF binding
Conditions: protein concentration: 200 nM; construct: GST-DNA-binding domain
Procedure: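 Universal 'all 10-mer' protein binding microarrays (Agilent AMADID 015681) probed with GST-tagged S. cerevisiae TFs (full-length or DBD) made by in vitro transcription/translation (PURExpress), about 100-200 nM. Bound TF was detected with fluorescent anti-GST. Each ungapped 8-mer (which stands for itself and its reverse complement) is scored by the PBM enrichment score (E-score), a modified Wilcoxon-Mann-Whitney statistic from -0.5 to +0.5, computed with the Universal PBM Analysis Suite. Scale: above 0.35 generally sequence-specific binding.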

Chain of UniProt P50104 (P50104 whole entry): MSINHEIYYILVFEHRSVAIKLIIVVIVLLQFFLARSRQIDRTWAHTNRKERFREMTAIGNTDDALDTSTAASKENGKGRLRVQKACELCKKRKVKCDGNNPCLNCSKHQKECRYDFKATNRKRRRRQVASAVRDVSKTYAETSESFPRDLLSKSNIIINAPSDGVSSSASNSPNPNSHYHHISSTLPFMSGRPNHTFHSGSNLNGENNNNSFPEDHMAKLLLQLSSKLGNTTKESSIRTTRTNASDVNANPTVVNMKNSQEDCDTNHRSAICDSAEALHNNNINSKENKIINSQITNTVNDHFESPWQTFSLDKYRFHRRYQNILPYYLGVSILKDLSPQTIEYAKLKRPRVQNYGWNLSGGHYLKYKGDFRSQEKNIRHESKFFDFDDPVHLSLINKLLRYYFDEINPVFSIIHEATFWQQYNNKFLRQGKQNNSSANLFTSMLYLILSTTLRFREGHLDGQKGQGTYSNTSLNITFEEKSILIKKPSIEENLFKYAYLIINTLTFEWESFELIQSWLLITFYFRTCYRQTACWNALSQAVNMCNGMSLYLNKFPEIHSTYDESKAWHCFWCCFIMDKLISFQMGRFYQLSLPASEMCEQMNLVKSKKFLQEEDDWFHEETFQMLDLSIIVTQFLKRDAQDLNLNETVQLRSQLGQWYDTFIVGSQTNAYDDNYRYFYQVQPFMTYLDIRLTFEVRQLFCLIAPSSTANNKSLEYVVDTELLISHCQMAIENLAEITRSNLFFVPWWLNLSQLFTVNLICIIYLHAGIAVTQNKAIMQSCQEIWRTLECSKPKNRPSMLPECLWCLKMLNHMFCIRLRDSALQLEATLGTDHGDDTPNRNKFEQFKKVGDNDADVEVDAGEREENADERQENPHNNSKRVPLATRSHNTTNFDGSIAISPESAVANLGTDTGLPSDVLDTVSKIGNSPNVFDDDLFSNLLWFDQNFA

Sequence	PBM E-score
AACCCGAG	0.406
CATCCGGG	0.397
GCAAGTAA	-0.0627
CAAGCGAA	-0.201
ATCGGCTG	0.328
CGCTCGGC	0.412
CTCGGCAA	0.458
GAACGTCA	-0.175
GATTCGGA	0.43
AGGTACCG	0.254
CTTCCGCA	0.331
ACAGCCGC	0.105
AATCCGAT	0.368
AACGAATG	-0.142
CAGAGATA	-0.182
GGGTCGAC	0.0843
GCGTTCCA	-0.104
GCGAGCAC	-0.135
TACGAGAA	-0.113
CGGATCTC	0.3
ATGTTCCC	0.153
TATTCGAA	-0.2

Sequence	PBM E-score
ACCGAGGG	0.27
AATGTGGA	-0.0863
ACTACCCA	-0.261
CTTTCCCA	-0.053
AGCTCACA	-0.192
CCTATTCA	-0.0251
CCTCGCTA	-0.29
CACAACCC	-0.0519
CTACGAGC	-0.133
CAATAGGC	-0.0832
ATTACCAG	-0.105
CTCAGATC	-0.103
AGGTTTAC	-0.0584
CTTTCCAC	0.0376
CTTCCGTA	0.379
CACGGCAG	0.137
AAGTTCGC	-0.187
CTCGGACC	0.412
TTCGGCAA	0.454
AAAGAAAC	0.0504
GTCAAAAC	-0.0364
CCCTCGGC	0.399

Sequence	PBM E-score
AACTTGCC	0.139
CAAAATAC	-0.00837
ACTCGGAG	0.362
AAATTCCG	0.387
ACCAAGGA	0.00373
AGCATCCT	0.0794
CATAACCC	0.051
AGGGCTCA	-0.326
GCAGCCGA	0.396
CTCAAGGC	0.065
CCCCCGAC	0.175
CGGAAGGC	0.373
CCGGCCAA	0.271
GGAAGTGA	0.245
CCGAGGTA	0.401
GTCCGATA	0.22
GCCGGAGC	0.283
CCGGCATC	0.28
CCGAATAA	0.381
GATCCGAC	0.434
GCTCGTGA	-0.108
CAGCCGCG	0.151

Sequence	PBM E-score
CCGAACGA	0.379
CGTCGGAG	0.275
AAGTTCGG	0.421
ACCATCCG	0.406
ACACGGAA	0.338
AACCGAGC	0.418
CAGGAGTC	-0.0625
GTTTGCAA	-0.113
AACCGAAA	0.372
ATGGTTTG	0.117
AAACTCGC	-0.0551
GGCTCGAA	-0.0314
AGGACCGC	-0.0222
CAGCGGTC	-0.186
ACGAAGAG	-0.117
CCGAAGAG	0.417
AAGCTCGG	0.439
AGACCCGG	0.305
TACATCCA	-0.202
AGGAACGA	0.0238
